Here are results for 154 variants from a collection of fitness landscapes (doi:10.1016/j.celrep.2020.107928).

B1: Caulobacter ParB omega fusion; a variant is named by its letters at X, in order, B8GW30 (parent)
chain: MESVVVGEPGMSEGRRGLGRGLSALLGEVDAAPAQAPGEQLGGSREAPIEILQRNPDQPRRTFREEDLEDLSNSIREKGVLQPILVRPSPDTAGEYQIVAGERAWRAAQRAGLKTVPIMVRELDDLAVLEIGIIENVQRADLNVLEEALSYKVLMEKFERTQENIAQTIGKSXSHVANXMRLLXLPDEVQSYLVSGELTAXHARAIAAAADPVALAKQIIEGGLSVRETEALARKAPNLSAGKSKGGRPPRVKDTDTQALESDLSSVLGLDVSIDHRGSTGTLTITYATLEQLDDLCNRLTRGI

The full ranking holds about 81,000 sequences; the median of “one-hybrid fitness for binding parS DNA” is about -0.17, and the highest 2% start at about 0.51. The list comes from a sample in which the highest values are over-represented; it also holds similar and randomly drawn sequences.

The test covers variants of B1. As to the kind of experiment: one-hybrid fitness for binding parS DNA (scaled: cognate 1, non-cognate 0); higher = stronger binding. Particulars: with parS DNA site. In short, it runs like this:
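Fitness here means the log change in variant-to-wild-type read ratio between plasmids sequenced before and after selection. That scale was set so cognate equals 1 and non-cognate equals 0. The selection was a bacterial one-hybrid screen of Caulobacter ParB libraries, four specificity codons randomised, in E. coli USO carrying a HIS3 reporter with the site 19 bp from the promoter, grown 48 hours at 37°C on M9-minus-histidine with 0.1 mM IPTG and 5 mM 3-AT.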
In the case of IKAI, the “one-hybrid fitness for binding parS DNA” value was no more than 0.2.

HHKY: the “one-hybrid fitness for binding parS DNA” value was no more than 0.2.

Consider RSDE, for which the “one-hybrid fitness for binding parS DNA” value is no more than 0.2.

FGTM: the “one-hybrid fitness for binding parS DNA” value is no more than 0.2.

Take PPRW: the “one-hybrid fitness for binding parS DNA” value is no more than 0.2.

KGNG: the “one-hybrid fitness for binding parS DNA” value is no more than 0.2.

For the variant QLTS, the “one-hybrid fitness for binding parS DNA” value was no more than 0.2.

As for DASE, the “one-hybrid fitness for binding parS DNA” value was no more than 0.2.

With GPYH, the “one-hybrid fitness for binding parS DNA” value came to 0.233.

Turning to GWLC, the “one-hybrid fitness for binding parS DNA” value was no more than 0.2.

On to EELW, for which the “one-hybrid fitness for binding parS DNA” value was no more than 0.2.

Turning to SCTR, the “one-hybrid fitness for binding parS DNA” value is no more than 0.2.

For IRQT, the “one-hybrid fitness for binding parS DNA” value is no more than 0.2.

Turning to VEHR, the “one-hybrid fitness for binding parS DNA” value was no more than 0.2.

Consider RYSG, for which the “one-hybrid fitness for binding parS DNA” value was 0.984.

Take RYGR: the “one-hybrid fitness for binding parS DNA” value is no more than 0.2.

Turning to RYLM, the “one-hybrid fitness for binding parS DNA” value was 0.324.

As for RYSD, the “one-hybrid fitness for binding parS DNA” value was no more than 0.2.

RYWK: the “one-hybrid fitness for binding parS DNA” value was no more than 0.2.

With RYLY, the “one-hybrid fitness for binding parS DNA” value stood at 0.462.

In the case of RYLG, the “one-hybrid fitness for binding parS DNA” value is 0.986.

Regarding RYGG, the “one-hybrid fitness for binding parS DNA” value stood at 0.97.

RYWG: the “one-hybrid fitness for binding parS DNA” value is 0.89.

Turning to RYGF, the “one-hybrid fitness for binding parS DNA” value was determined as 0.205.

As to RYWQ, the “one-hybrid fitness for binding parS DNA” value was no more than 0.2.

For the variant RYSP, the “one-hybrid fitness for binding parS DNA” value is no more than 0.2.

With AIYV, the “one-hybrid fitness for binding parS DNA” value was no more than 0.2.

In the case of RKII, the “one-hybrid fitness for binding parS DNA” value was no more than 0.2.

Consider QIVC, for which the “one-hybrid fitness for binding parS DNA” value is no more than 0.2.

For KAHG, the “one-hybrid fitness for binding parS DNA” value was no more than 0.2.

Take VQHT: the “one-hybrid fitness for binding parS DNA” value was no more than 0.2.

Consider HLQY, for which the “one-hybrid fitness for binding parS DNA” value is no more than 0.2.

For the variant RYQM, the “one-hybrid fitness for binding parS DNA” value was 0.31.

As to RYRP, the “one-hybrid fitness for binding parS DNA” value is no more than 0.2.

As to RYDH, the “one-hybrid fitness for binding parS DNA” value was no more than 0.2.

For RYDG, the “one-hybrid fitness for binding parS DNA” value is 0.913.

As for RYQF, the “one-hybrid fitness for binding parS DNA” value amounted to 0.207.

For RYDP, the “one-hybrid fitness for binding parS DNA” value was no more than 0.2.

For RYQG, the “one-hybrid fitness for binding parS DNA” value amounted to 0.971.

With RYRG, the “one-hybrid fitness for binding parS DNA” value came out at 0.92.

Consider RYRH, for which the “one-hybrid fitness for binding parS DNA” value was no more than 0.2.

SLFE: the “one-hybrid fitness for binding parS DNA” value was no more than 0.2.

For WPSR, the “one-hybrid fitness for binding parS DNA” value was no more than 0.2.

For the variant QMHP, the “one-hybrid fitness for binding parS DNA” value is no more than 0.2.

Regarding VYQY, the “one-hybrid fitness for binding parS DNA” value is no more than 0.2.

On to SHPH, for which the “one-hybrid fitness for binding parS DNA” value was no more than 0.2.

RWRT: the “one-hybrid fitness for binding parS DNA” value is 0.722.

Regarding RWNY, the “one-hybrid fitness for binding parS DNA” value was determined as 0.339.

Take RWET: the “one-hybrid fitness for binding parS DNA” value stood at 0.437.

In the case of RWDT, the “one-hybrid fitness for binding parS DNA” value was 0.512.

As for RWNT, the “one-hybrid fitness for binding parS DNA” value turned out to be 0.682.

As to RWIT, the “one-hybrid fitness for binding parS DNA” value was 0.387.

For RWFT, the “one-hybrid fitness for binding parS DNA” value is 0.497.

For RWNQ, the “one-hybrid fitness for binding parS DNA” value was no more than 0.2.

For the variant RWAT, the “one-hybrid fitness for binding parS DNA” value stood at 0.614.

As for RWAR, the “one-hybrid fitness for binding parS DNA” value is no more than 0.2.

Take PRFH: the “one-hybrid fitness for binding parS DNA” value was no more than 0.2.

As for HAWM, the “one-hybrid fitness for binding parS DNA” value is no more than 0.2.

Take IKVG: the “one-hybrid fitness for binding parS DNA” value was no more than 0.2.

As for EEHS, the “one-hybrid fitness for binding parS DNA” value is no more than 0.2.

As to NPMG, the “one-hybrid fitness for binding parS DNA” value is no more than 0.2.

In the case of CKHA, the “one-hybrid fitness for binding parS DNA” value is no more than 0.2.

Regarding GRFC, the “one-hybrid fitness for binding parS DNA” value was no more than 0.2.

As for PTDC, the “one-hybrid fitness for binding parS DNA” value is no more than 0.2.

Take AWVV: the “one-hybrid fitness for binding parS DNA” value is no more than 0.2.

DFLV: the “one-hybrid fitness for binding parS DNA” value is no more than 0.2.

Regarding TRVH, the “one-hybrid fitness for binding parS DNA” value is no more than 0.2.

As to KVCE, the “one-hybrid fitness for binding parS DNA” value was no more than 0.2.

Take NTDV: the “one-hybrid fitness for binding parS DNA” value was no more than 0.2.

Take SNDS: the “one-hybrid fitness for binding parS DNA” value was no more than 0.2.

Regarding RWCY, the “one-hybrid fitness for binding parS DNA” value is no more than 0.2.

In the case of RWGT, the “one-hybrid fitness for binding parS DNA” value amounted to 0.548.

Take RWYT: the “one-hybrid fitness for binding parS DNA” value is 0.596.

Consider RWHT, for which the “one-hybrid fitness for binding parS DNA” value amounted to 0.655.

Turning to RWWT, the “one-hybrid fitness for binding parS DNA” value is 0.507.

RWCT: the “one-hybrid fitness for binding parS DNA” value was 0.611.

For RWCF, the “one-hybrid fitness for binding parS DNA” value was no more than 0.2.

Take RWPT: the “one-hybrid fitness for binding parS DNA” value came out at 0.284.

For PDGT, the “one-hybrid fitness for binding parS DNA” value is no more than 0.2.

As for PKSV, the “one-hybrid fitness for binding parS DNA” value is no more than 0.2.

Regarding QRHM, the “one-hybrid fitness for binding parS DNA” value is no more than 0.2.

With THKG, the “one-hybrid fitness for binding parS DNA” value is no more than 0.2.

With MWHG, the “one-hybrid fitness for binding parS DNA” value is no more than 0.2.

In the case of YDRG, the “one-hybrid fitness for binding parS DNA” value was no more than 0.2.

For TVTH, the “one-hybrid fitness for binding parS DNA” value was no more than 0.2.

As for GSYT, the “one-hybrid fitness for binding parS DNA” value was no more than 0.2.

Regarding MYQT, the “one-hybrid fitness for binding parS DNA” value was no more than 0.2.

Consider GLVV, for which the “one-hybrid fitness for binding parS DNA” value was no more than 0.2.

In the case of RWQN, the “one-hybrid fitness for binding parS DNA” value stood at 0.264.

Regarding RWQD, the “one-hybrid fitness for binding parS DNA” value was no more than 0.2.

Take RWLT: the “one-hybrid fitness for binding parS DNA” value was 0.556.

For the variant RWQT, the “one-hybrid fitness for binding parS DNA” value stood at 0.618.

Turning to RWSD, the “one-hybrid fitness for binding parS DNA” value was no more than 0.2.

With RWSN, the “one-hybrid fitness for binding parS DNA” value was found to be 0.318.

For RWKQ, the “one-hybrid fitness for binding parS DNA” value was no more than 0.2.

Regarding RWKT, the “one-hybrid fitness for binding parS DNA” value was 0.811.

With RWST, the “one-hybrid fitness for binding parS DNA” value was 0.665.

Consider RWVT, for which the “one-hybrid fitness for binding parS DNA” value is 0.43.

Regarding THYN, the “one-hybrid fitness for binding parS DNA” value is no more than 0.2.

Turning to TFIW, the “one-hybrid fitness for binding parS DNA” value was no more than 0.2.

SPRC: the “one-hybrid fitness for binding parS DNA” value is no more than 0.2.

On to DYFS, for which the “one-hybrid fitness for binding parS DNA” value was no more than 0.2.

For the variant HAPN, the “one-hybrid fitness for binding parS DNA” value is no more than 0.2.

For the variant RKAW, the “one-hybrid fitness for binding parS DNA” value is no more than 0.2.

On to FTYI, for which the “one-hybrid fitness for binding parS DNA” value was no more than 0.2.

On to RVVV, for which the “one-hybrid fitness for binding parS DNA” value was no more than 0.2.

On to SIHC, for which the “one-hybrid fitness for binding parS DNA” value was no more than 0.2.

In the case of LMAG, the “one-hybrid fitness for binding parS DNA” value is no more than 0.2.

On to QCAE, for which the “one-hybrid fitness for binding parS DNA” value is no more than 0.2.

For RLFC, the “one-hybrid fitness for binding parS DNA” value came out at 0.948.

For RLAC, the “one-hybrid fitness for binding parS DNA” value worked out at 0.995.

For RLAM, the “one-hybrid fitness for binding parS DNA” value was determined as 0.342.

For RLFP, the “one-hybrid fitness for binding parS DNA” value is no more than 0.2.

Take RLFH: the “one-hybrid fitness for binding parS DNA” value was found to be 0.258.

As to RLAR, the “one-hybrid fitness for binding parS DNA” value was no more than 0.2.

In the case of FKTR, the “one-hybrid fitness for binding parS DNA” value is no more than 0.2.

Regarding LCPN, the “one-hybrid fitness for binding parS DNA” value was no more than 0.2.

On to GYEP, for which the “one-hybrid fitness for binding parS DNA” value is no more than 0.2.

As for RADA, the “one-hybrid fitness for binding parS DNA” value worked out at 0.563.

For RAYA, the “one-hybrid fitness for binding parS DNA” value stood at 0.602.

Consider RACA, for which the “one-hybrid fitness for binding parS DNA” value was 0.609.

DACA: the “one-hybrid fitness for binding parS DNA” value was no more than 0.2.

As to NANA, the “one-hybrid fitness for binding parS DNA” value is no more than 0.2.

Consider RAIA, for which the “one-hybrid fitness for binding parS DNA” value was 0.461.

Turning to RAPA, the “one-hybrid fitness for binding parS DNA” value was found to be 0.231.

As for RANA, the “one-hybrid fitness for binding parS DNA” value was 0.595.

For the variant FRDR, the “one-hybrid fitness for binding parS DNA” value is no more than 0.2.

With TQKT, the “one-hybrid fitness for binding parS DNA” value is no more than 0.2.

In the case of WTHY, the “one-hybrid fitness for binding parS DNA” value is no more than 0.2.

In the case of REHK, the “one-hybrid fitness for binding parS DNA” value was no more than 0.2.

For GALF, the “one-hybrid fitness for binding parS DNA” value is no more than 0.2.

Take VMFV: the “one-hybrid fitness for binding parS DNA” value is no more than 0.2.

LLFI: the “one-hybrid fitness for binding parS DNA” value was no more than 0.2.

RAQA: the “one-hybrid fitness for binding parS DNA” value was 0.548.

Turning to NARA, the “one-hybrid fitness for binding parS DNA” value was no more than 0.2.

Regarding NAQA, the “one-hybrid fitness for binding parS DNA” value was no more than 0.2.

RARA: the “one-hybrid fitness for binding parS DNA” value turned out to be 0.658.

In the case of DARA, the “one-hybrid fitness for binding parS DNA” value was no more than 0.2.

Consider PICM, for which the “one-hybrid fitness for binding parS DNA” value was no more than 0.2.

As to LVHY, the “one-hybrid fitness for binding parS DNA” value was no more than 0.2.

Consider WEWS, for which the “one-hybrid fitness for binding parS DNA” value was no more than 0.2.

Turning to SNSE, the “one-hybrid fitness for binding parS DNA” value is no more than 0.2.

Consider RTNN, for which the “one-hybrid fitness for binding parS DNA” value turned out to be 0.424.

For RTNS, the “one-hybrid fitness for binding parS DNA” value amounted to 0.874.

Consider RTDH, for which the “one-hybrid fitness for binding parS DNA” value was no more than 0.2.

With RTDN, the “one-hybrid fitness for binding parS DNA” value came out at 0.404.

Take RTDS: the “one-hybrid fitness for binding parS DNA” value worked out at 0.989.

With RTND, the “one-hybrid fitness for binding parS DNA” value was no more than 0.2.

As to FLHS, the “one-hybrid fitness for binding parS DNA” value is no more than 0.2.

For the variant LGVG, the “one-hybrid fitness for binding parS DNA” value is no more than 0.2.

As for ALYT, the “one-hybrid fitness for binding parS DNA” value is no more than 0.2.

Regarding QTLN, the “one-hybrid fitness for binding parS DNA” value was no more than 0.2.

For the variant DVLN, the “one-hybrid fitness for binding parS DNA” value is no more than 0.2.

For TSTW, the “one-hybrid fitness for binding parS DNA” value was no more than 0.2.
